Assay outcomes (PubChem)
HCV inh: HCV inhibition | Huh7.5.1 HCVcc-Cre infection, luciferase reporter, 44 h | Potency, µM (top dose mostly 41.8 µM), usual class: inhibitors | 3.4% of 340,000 active
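Infectious HCVcc-Cre (~0.5 moi) was added to cells just after compound, with cells seeded 4 h earlier at 1,000 per well. Luciferase activity after 44 h culture reported infection; substrate was incubated 15 min at room temperature before reading.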
AMA1 RON2 block: AMA1-RON2 (P. falciparum) interaction inhibition. AlphaScreen AMA1-biotinylated RON2 peptide binding. Potency, µM (top dose mostly 58.2 µM), most hits filed as inhibitors. 0.2% of 360,000 active; also: nearly all actives have a fitted effect of over 45% in size
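AMA1 (3D7) with his tag at 25 nM final met compounds first, then biotinylated RON2 peptide at 25 nM; detection used donor plus acceptor beads, 10 µg/mL apiece, read by AlphaScreen after 30 min at room temperature.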
Pf growth 96h: inhibits malaria parasite growth, 96 h; Potency, µM (top dose mostly 28.7 µM), most hits filed as inhibitors; P. falciparum luciferase reporter growth, 96 h; AID 504834; 6.9% of 320,000 active
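Infected RBCs, 2% Hct / 0.05% parasitemia final; luciferase-reporter P. falciparum; cpd 96 h, 37 C, 5% CO2; luciferase detection reagent; luminescence.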
Pf growth 48h: inhibits P. falciparum growth in the first generation, 48 h; P. falciparum luciferase growth in erythrocytes, 48 h; Potency, µM (top dose mostly 28.7 µM), most hits filed as inhibitors; 5.9% of 310,000 active
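Parasite viability was followed by luminescence of a genomically integrated firefly luciferase. Cultures held 0.1% parasitemia at 2% hematocrit (final), incubated under 5% CO2 at 37 C.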
Numbers stand for hits; - = inactive; ? = inconclusive; . = no result shown; ! = not confirmed by another sample; [ ] = dose if it differs, or a comment. Sampled rows, rich in hits. Any-hit rate of the full collection: about 11%. Calls follow the shape of the dose curve; as a rule, active = well fitted curve in the direction sought with a large enough effect; inconclusive = small, poorly fitted or top-dose-only effect, or another doubt; inactive = no such curve, though single readings can be large; an effect the other way counts as inactive or inconclusive.

SMILES	HCV inh	AMA1 RON2 block	Pf growth 96h	Pf growth 48h
N#Cc1ccc(C23CC4(C2)[C@H](CN(CC2CCCCC2)[C@@H]4c2ccccc2)C3c2ccccc2)cc1 (some centres undefined)	-	-	12µM	?
CCCN1CCCc2cc(CN(CCCN3CCOCC3)C(=O)Nc3ccc(OCC)cc3)ccc21	-	27µM	5.9µM	.
C=CCc1cccc(CNc2nc3ccccc3n2C)c1O	-	-	?	?
N#Cc1c(Cl)nc(Cl)c2c1CCN(Cc1ccccc1)C2	?	-	?	-
CC1CCC(C(C)C)C(OC(=O)Cn2c(COc3ccccc3)[n+](C)c3ccccc32)C1 (centres undefined)	13µM	-	2.3µM	1.7µM
O=C(NC1CCCc2ccccc21)c1cccc(S(=O)(=O)N2CCN(c3ccccc3)CC2)c1 (centres undefined)	?	-	.	10µM
Cc1cc(O)ccc1N=Cc1c(C(F)(F)F)[nH][nH]c1=O	-	-	?	?
COC(=O)[C@@H](Cc1c[nH]c2ccccc12)NC(=O)CNC(=O)c1ccccc1OC	-	-	-	-
CC(C)Oc1ccc(/C=N/NC(=O)C(CSCc2ccccc2)NC(=O)c2ccc([N+](=O)[O-])cc2)cc1 (centres undefined)	?	-	?	12µM
CCCCC(=O)Nc1cccc(NC(=O)c2cccc(Br)c2)c1	11µM	-	-[5.75 µM]	-
COc1ccc(-c2csc(NC(=O)CN3C(=O)C4CC=CCC4C3=O)n2)cc1 (centres undefined)	?	-	-	-
CC1(c2nc3ccccc3[nH]2)c2ccccc2C(=O)N1Cc1ccccn1 (centres undefined)	.	-	.	.
COc1ccc(Nc2nc(N3CCCCC3)nc(N3CCCCC3)n2)c(OC)c1	-	-	-	-
COc1ccc(C(=O)N(Cc2cccs2)C2CCS(=O)(=O)C2)cc1 (centres undefined)	-	-	?	-
CC(C)CCNC(=O)C(c1ccc(O)cc1)N(C(=O)C1COc2ccccc2O1)c1cccc(O)c1 (centres undefined)	-	-	?	12µM
O=C(c1ccc(Nc2cccc(C(F)(F)F)c2)nc1)N1CCCC1	-	-	16.5µM	?
O=S(=O)(c1ccc2c(c1)CCCN2)N1CCCC1	-	-	-	-
C/C(=N\NC(=O)c1cc(Br)ccc1O)c1ccccn1	-	-	?	?
CC12C(=O)N(c3cccc4cccnc34)C(=O)C1C1C=CC2C1 (centres undefined)	-	-	6.57µM	.
O=c1cc(O)c2sc(Nc3ccc(F)c(Cl)c3)nc2[nH]1	?	-	3.7µM	?
O=C(CN1CCN(c2ccc(O)cc2)CC1)Nc1ccc2c(c1)OCCCO2	6.31µM	-	?	?
COc1cccc(/C=C2/SC(=S)N(CCCC(=O)Nc3ccc(O)cc3)C2=O)c1	?	-	?	?
O=C(/C=C/c1ccc([N+](=O)[O-])s1)N1CCCCC1	?	-	?	?
COC(=O)[C@H]1Cc2c([nH]c3ccccc23)[C@H](c2ccccc2)N1	-	-	-	-
OCC1(Cc2ccc(Cl)cc2)CCN(CC2CC=CCC2)CC1 (centres undefined)	?	-	-	6.6µM
SMILES	HCV inh	AMA1 RON2 block	Pf growth 96h	Pf growth 48h
COC(=O)c1sccc1NC(=O)Nc1cc(C)cc(C)c1	-	-	4.7µM	-
Cc1ccc(-c2nnc(SCC(=O)N(CC(C)C)c3c(N)n(Cc4ccccc4)c(=O)[nH]c3=O)n2N)cc1	.	-	-	?
O=C(Nc1ccc(Cl)c(Cl)c1)NC1CCS(=O)(=O)C1 (centres undefined)	-	-	-	-
COc1cnc(-c2ccccc2)nc1Sc1ccccc1	13µM	-	?	-
Cc1ccc(-c2nc3[nH]c(=O)cc(NC(=O)C(C)C)n3n2)cc1	-	-	0.0828µM	0.294µM
CCC(C)(C)n1nnnc1C(c1cc2cccc(C)c2[nH]c1=O)N1CCCC1 (centres undefined)	?	-	-	?
Cc1nc(-c2cccc(NC(=O)c3ccc(-n4cccn4)cc3)c2)cs1	11µM	-	-	-
Cc1ccc(N=C2NC(=O)/C(=C/c3cccn3C)S2)cc1C	-	-	13.1µM	?
CC(=O)N(O)CCCCCNC(=O)CCC(=O)N(O)CCCCCNC(=O)CCC(=O)N(O)CCCCCN	14µM	-	?	?
CCO[C@@H]1OC(C(=O)NCc2ccccc2)=C[C@H](c2csc3ccccc23)[C@H]1CCCO	?	-	10µM	?
COc1ccc(C(NC(C)=O)c2cc(Cl)c3cccnc3c2O)cc1OC (centres undefined)	2µM	-	-	9.28µM
CC(=O)Nc1ccc(S(=O)(=O)Nc2nccc(/C=C/c3ccc(Cl)cc3)n2)cc1	-	-	?	-
Oc1ccc(N2CCN(C(c3ccccn3)c3nnnn3C3CCCC3)CC2)cc1 (centres undefined)	-	-	-	10µM
CCCCOCCCNC(=O)C[C@@H]1C[C@@]2(C(=O)OC)CC(C)(C)CC=C2N(Cc2ccccc2)C1=O	.	-	.	.
CC(Sc1ccc(S(=O)(=O)N2CCOCC2)cn1)C(=O)Nc1ccc(Cl)cc1Cl (centres undefined)	?	-	?	12µM
CC1CCN(c2nc(CN3CCCCC3)nc3scc(-c4ccccc4)c23)CC1	?	-	1.5µM	2.3µM
COC(=O)C1=C(C)NC(C)=C(C(=O)OC)C1C(=O)OCc1nnc(-c2ccccc2Cl)o1	-	-	?	-
CCc1cc(Cn2nc(-c3ccccc3)cc2C(=O)NCc2cccc(C(F)(F)F)c2)on1	?	-	?	?
CCOC(=O)c1c(NC(=O)c2ccccc2)sc2c(O)c(CN(CC)CC)ccc12	?	-	-	1.9µM
CCC(C)NC(=O)CSc1nnc(-c2cc(-c3ccc(C)cc3)nc3ccccc23)n1N (centres undefined)	-	-	12µM	.
O=C(CN1C(=O)NC2(CCc3ccccc32)C1=O)NCC(=O)Nc1ccc(F)cc1 (centres undefined)	-	-	-	?
COc1ccc(OC)c(-c2cc(C(=O)Nc3c(C)nn(Cc4ccccc4Cl)c3C)no2)c1	16µM	-	-	13µM
Cc1ccc(S(=O)(=O)N2CCOCC2)cc1C(=O)Nc1nc(-c2ccccn2)cs1	?	-	.	.
COc1ccc(-c2csc(N3N=C(C)C(C)C3=O)n2)cc1 (centres undefined)	-	-	12µM	-
Fc1c(F)c(F)c(SCn2cc(Br)cn2)c(F)c1F	-	-	-	-
SMILES	HCV inh	AMA1 RON2 block	Pf growth 96h	Pf growth 48h
COCCn1cnc2c1c(=O)n(CC(=O)NC(=O)NC(C)(C)C)c(=O)n2Cc1ccccc1	-	-	0.26µM	?
CC(NCCN(C)C)C(=O)C12CC3CC(CC(C3)C1)C2 (centres undefined)	-	-	5.9µM	?
O=C(CN(c1ccccc1F)S(=O)(=O)c1ccccc1)Nc1ccc2c(c1)OCCO2	?	-	4.1µM	-
CC(C(=O)O)n1c2ccccc2c2cnn(C)c(=O)c21 (centres undefined)	-	-	-	-
CC(=O)c1sc(C(=O)O)c(-c2ccco2)c1-c1ccco1	-	-	-	-
Cc1ccc(S(=O)(=O)/N=C(/Nc2cccc(O)c2)c2ccccc2)cc1	11µM	-	-	-
C/C(=N\NC(=O)C(c1ccccc1)c1ccccc1)c1ccccn1	11.2µM	-	2.33µM	2.33µM
Cc1cc(NC(=O)CSc2nc3c([nH]c4ccccc43)c(=O)n2-c2ccccc2F)no1	?	-	13.1µM	13.1µM
COc1cc(C(=O)ON=C2C3CC4CC(C3)CC2C4)cc(OC)c1OC	-	-	1.47µM	1.17µM
CC1CCCN(c2nc(-c3cccnc3)nc3scc(-c4ccccc4)c23)C1 (centres undefined)	?	-	?	-
CC(Cc1ccccc1)NCc1ccccc1O (centres undefined)	-	-	?	?
